Screening data: PubChem, The Scripps Research Institute Molecular Screening Center
Hits are enriched below; roughly 3.5% of the tested compounds scored in any of these assays.
FBW7 act – human FBW7 E3 ligase activation, primary screen | Q969H0 | AlphaScreen FBW7–phospho-cyclin E peptide binding, activator screen | normalized activity (activation), % at 26.1 µM | 650,000 tested, 0.13% active | AID 1259310; in the data active = normalized activity above about 1.9%;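 also: purified mutant Fbw7 with reduced substrate affinity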
TEAD-YAP block – TEAD-YAP interaction inhibition; HEK-TIYL cells, TEAD-Gal4/YAP UAS-luciferase luminescence; inhibition, % at 9.12 µM; 640,000 tested, 1.4% active; AID 1259422; in the data active = inhibition above about 32%
GPR151 ag – activates the human receptor GPR151; 650,000 tested, 1% active; activation, % at 11.2 µM; PathHunter beta-arrestin GPR151 cells, luminescence; AID 1508602; in the data active = activation above about 4.9%
Target sequence (Q8TDV0 whole entry, looked up): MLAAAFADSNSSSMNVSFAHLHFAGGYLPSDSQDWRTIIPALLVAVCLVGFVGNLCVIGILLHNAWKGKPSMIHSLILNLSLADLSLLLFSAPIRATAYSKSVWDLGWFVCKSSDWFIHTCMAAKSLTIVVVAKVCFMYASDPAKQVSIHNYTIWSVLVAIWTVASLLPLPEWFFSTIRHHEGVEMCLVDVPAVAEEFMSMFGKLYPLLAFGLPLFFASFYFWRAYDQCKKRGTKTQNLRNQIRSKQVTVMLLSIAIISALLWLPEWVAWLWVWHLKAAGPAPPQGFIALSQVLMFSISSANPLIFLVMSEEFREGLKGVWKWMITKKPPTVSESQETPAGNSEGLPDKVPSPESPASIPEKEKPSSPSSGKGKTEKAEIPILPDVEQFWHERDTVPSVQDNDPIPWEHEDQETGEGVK
MITF inh – blocks human microphthalmia-associated transcription factor | AlphaScreen MITF homodimerization, bead proximity signal | 650,000 tested, 0.91% active | O75030 | inhibition, % at 2.6 µM | AID 1259374; in the data active = inhibition above about 50%
Large screens that a line does not name were inactive; ! = not active in a repeat.

c1ccc(N2CCN(c3nc(Nc4ccc(N5CCOCC5)cc4)c4ncn(C5CCCCC5)c4n3)CC2)nc1	MITF inh 52
CCOC(=O)c1ccccc1Nc1cn(C(C)=O)c2ccccc12	TEAD-YAP block 51.8
Cc1cccn2c(CNC3CCCc4ccccc43)c(C(=O)N3CCOCC3)nc12 (stereo not given)	none
Cc1ccc(NC(=O)CCOc2ccccc2)cc1Cl	FBW7 act 2.4
CCc1ccc(NC(=O)c2cnn3ccccc23)cc1	TEAD-YAP block 89
Cc1c(-c2cnn(C)c2)ccc2cnc(Nc3ccc(-n4cnc(N5CCOCC5)n4)cc3)nc12	none
COc1cc(/C=C2/C(=N)N3N=C(C)SC3=NC2=O)ccc1OCCOc1ccc(C)cc1C	none
O=C(CSc1nc2ccccc2[nH]1)Nc1cc(Cl)ccc1O	TEAD-YAP block 33
COc1cc(C2C(C(=O)OC(C)C)=C(C)NC3=C2C(=O)CC(C)(C)C3)ccc1OCc1ccccc1 (stereo not given)	none
COCCn1nnnc1C(C(C)C)N1CCN(c2ccccc2OC)CC1 (stereo not given)	none
Cc1c(CNCCc2ccccc2)c(C(=O)O)c(C)n1Cc1ccc(F)cc1Cl	none
O=C1N[C@@H](Cc2ccc(O)cc2)C(=O)N2CCN(C(=O)OCc3ccccc3)C[C@H]12	none
O=c1nc(N/N=C/c2c[nH]c3ccccc23)cn[nH]1	TEAD-YAP block 58
CC(C)C(=O)Nc1cccc(NC(=O)c2cccc(Br)c2)c1	none
Cc1cc(C(=O)COC(=O)c2cccc(N(C)C)c2)c(C)n1CC1CCCO1 (stereo not given)	TEAD-YAP block 38
O=S(=O)(c1ccc(F)cc1)N1CCCN=C1SCc1ccccc1	none
N#Cc1cc([N+](=O)[O-])ccc1Sc1nnnn1-c1ccccc1	TEAD-YAP block 46
Cc1cccc(C)c1-n1c(=S)sc2c(=O)n(-c3ccccc3)c(SCc3ccccc3F)nc21	TEAD-YAP block 46
CNc1cc(N2CCN(S(=O)(=O)c3ccccc3)CC2)ccc1[N+](=O)[O-]	none
c1c2c(cc3sc(N4CCOCC4)nc13)OCCO2	TEAD-YAP block 69
COc1ccc(-c2cc(C(=O)N/N=C/c3c(C)[nH]c4ccccc34)[nH]n2)cc1OC	TEAD-YAP block 45
CCC(Nc1ccc(Br)cc1)C(=O)N/N=C/c1cc(OC)ccc1O (stereo not given)	none
COc1ccc2c(c1)c1nnc(SCC(=O)NC(C)C)nc1n2C	none
c1ccc2c(Nc3nc(Nc4ccc5c(c4)OCO5)c4ncn(-c5ccsc5)c4n3)nccc2c1	TEAD-YAP block 49
CNC(=O)c1cc(F)ccc1Nc1cc(Nc2ccc(NC(C)=O)cc2)ncc1C(F)(F)F	TEAD-YAP block 38
CCOC(=O)/C(C#N)=C\c1ccc(OCC)cc1	none
O=C(Nc1nc2c(s1)CCc1ccccc1-2)c1ccco1	none
Cn1cc(-c2ccc3cnc(Nc4ccc(-n5cnc(N6CCOCC6)n5)cc4)nc3n2)cn1	TEAD-YAP block 80
COc1cc(C(=O)/C=C/Nc2ccc(Cl)cc2)cc(OC)c1OC	TEAD-YAP block 38
CN(C)c1ccc(-c2nc3cc(NC(=O)c4ccc(Br)o4)ccc3o2)cc1	none
Cc1ccc(NC(=O)CSc2nc3ccc(NC(=O)CSc4nnc(-c5ccccc5)n4Cc4ccccc4)cc3s2)cc1Cl	none
CCC1=NN2C(=N)/C(=C/c3cccc(OCCOc4ccccc4C)c3)C(=O)N=C2S1	none
CCOc1ccc(N=Cc2c(C)[nH]n(-c3ccccc3)c2=O)cc1	none
CC(C)(C)OC(=O)N1Cc2ccccc2C[C@@H]1C(=O)N1CCC(C(=O)Nc2ccc3[nH]ncc3c2)C1 (stereo not given in full)	none
CC(C)n1cnc2c(Nc3ccccc3)nc(Nc3ccc(N4CCOCC4)cc3)nc21	none
CCOC(=O)N[C@H](Cc1c[nH]c2ccccc12)C(=O)Nc1ccccc1Cl	none
Cc1nc(Cl)c(C(=O)NCc2ccccc2)c(C)c1Cl	none
Oc1c(C(Nc2ccc(Cl)cc2)c2ccccn2)ccc2cccnc12 (stereo not given)	MITF inh 69
COc1ccc(S(=O)(=O)NCCC(=O)NCCc2ccc(Cl)cc2)cc1	none
COc1ccccc1NC(=O)Cn1c(C)nc2ccccc21	TEAD-YAP block 34.6
N#Cc1c(N)nc(SCC(=O)NCc2ccccc2)c(C#N)c1-c1ccccc1Cl	TEAD-YAP block 58
COc1ccc(-c2csc3nc(C)n(-n4c(C)ccc4C)c(=O)c23)cc1	none
O=C(O)C1Nc2ccc([N+](=O)[O-])cc2C2C=CCC12 (stereo not given)	MITF inh 85
Cc1ccc2nc(-c3cc4ccccc4oc3=O)cn2c1	none
O=C(CSc1n[nH]c(=O)n1Cc1ccccc1)Nc1ccc(Br)cc1F	TEAD-YAP block 34
CCN(CC)C(=O)C1CCCN(c2nc(Nc3ccccc3)c3ncn(-c4ccsc4)c3n2)C1 (stereo not given)	TEAD-YAP block 33.3
CCCCC1(CC(=O)Nc2ccc(F)cc2)C(=O)N(c2ccccc2)N(c2ccccc2)C1=O	FBW7 act 1.9
COc1ccc(CC(=O)N2CCC3(CC2)OCc2ccccc2O3)cc1OC	TEAD-YAP block 55
CCCN(C(=O)CCl)C1CCS(=O)(=O)C1 (stereo not given)	TEAD-YAP block 50
COc1ccc(NC(=O)Cn2c(=O)c3ccccc3n(C)c2=O)cc1OC	none
COCCNC(=O)c1ccc2c(c1)CC(c1nc3ccc(-c4ccnc(N)n4)cc3[nH]1)CO2 (stereo not given)	none
Oc1ccc(CCNc2nc(Nc3ccncc3)nc3c2ncn3-c2ccsc2)cc1	TEAD-YAP block 56.2
Oc1cc(O)c2c(c1)O[C@H](c1ccc(O)c(O)c1)[C@@H](O)C2	MITF inh 57!
O=C(CN(C(=O)c1cccc([N+](=O)[O-])c1)N1C(=O)CCC1=O)c1ccc(F)cc1	none
CCOC(=O)c1cnn(-c2nc3ccccc3s2)c1N	none
c1ccc(-n2cnc3c(Nc4ccc(N5CCOCC5)cc4)nc(Nc4ccccn4)nc32)cc1	TEAD-YAP block 58
c1ccc2c(c1)OCC(c1nc3ccc(-c4ncnc5[nH]ccc45)cc3[nH]1)O2 (stereo not given)	TEAD-YAP block 49
N[C@@H](Cc1ccc(F)cc1)c1nc2ccc(-c3cn[nH]c3)cc2c(=O)[nH]1	TEAD-YAP block 84.6
CCc1c(C)sc(NC(=O)c2cc(OC)cc(OC)c2)c1C(N)=O	none
COCCC1CCCCN1C(=O)COc1ccc(N2CCN(c3ccccn3)CC2)nn1 (stereo not given)	none
O=C(N/N=C/c1cc(Cl)cc(Br)c1O)c1ccncc1	TEAD-YAP block 47.1, MITF inh 98.4
CCn1cnc2cc(NCc3ccccc3O)ccc21	none
Cc1cc(C(=O)O)ccc1N/C=C/C(=O)c1cccs1	TEAD-YAP block 46
Cc1ccc(-n2nnc3c(SCc4cccc(F)c4)ncnc32)cc1	none
O=C(COC(=O)c1ccccc1[N+](=O)[O-])c1ccccc1Cl	TEAD-YAP block 33.9
COc1ccc(-c2ccc(C(=O)Nc3cc(OC)c(OC)c(OC)c3)s2)cc1	TEAD-YAP block 36
COc1cc2nc(CN3CCN(c4ccccc4F)CC3)[nH]c(=O)c2cc1OC	TEAD-YAP block 48
CC(C)N1C/C(=C/c2cccnc2)C(=O)/C(=C/c2cccnc2)C1	TEAD-YAP block 52
CCN(C(=O)c1coc(=O)c2ccccc12)c1cccc(Cl)c1	TEAD-YAP block 39
O=C(Nc1cccnc1)Nc1cccc(F)c1	none
C1=C(N2CCCC2)CCCC1=[N+]1CCCC1	TEAD-YAP block 42
O=C(Nc1ccon1)c1sc2cc(F)ccc2c1Cl	none
